# From PubChem BioAssay AID1463 (National Center for Advancing Translational Sciences (NCATS), 2008)
# Screen size: about 280,000 compounds; about 2,600 (0.93%) were called active. Roughly 8% stayed inconclusive and do not appear here. Calls come from the whole dose curve; as a rule, active = well fitted curve in the direction sought with a large enough effect; inconclusive = small, poorly fitted or top-dose-only effect; inactive = flat fitted curve, though single readings scatter. The list comes from a sample in which actives are over-represented; it also holds similar structures and randomly drawn compounds. Entries that show only a call come without a potency.
# Experiment: Counterscreen qHTS for Inhibitors of Tau Fibril Formation, Fluorescence Polarization; note: nearly all actives have a fitted effect of over 55% in size
# Conditions: tau K18 P301L Alexa594 fluorescence, heparin fibrillization; series mostly up to 57.7 µM
# Outline: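 Human tau K18 P301L (15 uM unlabeled, 0.24 uM Alexa 594-labeled) in 100 mM sodium acetate pH 7 with 20 uM heparin, 6 hr at 37 C. ThT 30 uM added, 1 hr ambient; Alexa 594 FP and total fluorescence read at 555/632 nm.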
# Potency is the fitted concentration of half-maximal effect; tags give direction and shape of the fitted curve or compound fluorescence and quenching.
row,SMILES,Potency
1,CC1(C)N=C(SCc2ccccc2Cl)c2ccccc2N1,12.6 µM [quencher] (active)
2,CCN(CC)C(=O)CSc1nc2cc3c(cc2c(=O)n1CCCC(=O)NCc1ccc2c(c1)OCO2)OCO3,inactive
3,CSc1nc(=O)c2c(n1C)NC(=O)CC2c1ccccc1OC(C)C (stereo not given),inactive
4,COc1ccc(CCNC(=O)c2c3c(nc4ccccc24)C(=O)N(C2CCCCC2)C3)cc1OC,inactive
5,CCCCNc1nc2c(c(=O)n(C)c(=O)n2C)n1Cc1cccc(OC)c1,inactive
6,CCOc1ccc(-n2c(C)nc3c(cnn3-c3ccc(C)cc3)c2=O)cc1,inactive
7,COc1ccc(S(=O)(=O)NC(C)C(=O)Nc2cccc([N+](=O)[O-])c2)cc1 (stereo not given),inactive
8,CCn1cc(NC(=O)Nc2ccc(OC)c(OC)c2)c(C(N)=O)n1,inactive
9,Nc1ccc(Nc2ccccc2)cc1,14.1 µM [quencher] (active)
10,O=C(CC(c1cccs1)N1Cc2ccccc2C1=O)Nc1ccc(F)c(F)c1 (stereo not given),inactive
11,COc1ccc(/C=N/N=C/c2c[nH]c(=O)c(C#N)c2Nc2ccccc2)cc1,inactive
12,COc1cccc(-c2nc(Nc3ccncc3)c3ccccc3n2)c1,10 µM [quencher] (active)
13,COC(=O)c1[nH]c2ccccc2c1NS(=O)(=O)c1ccc(OC)cc1OC,inactive
14,O=c1[nH]c(N2CCN(Cc3ccc4c(c3)OCO4)CC2)nc2c1CCCC2,inactive
15,O=C(COC(=O)c1c2c(nc3ccccc13)/C(=C\c1cccs1)CCC2)Nc1ccccc1Cl,inactive
16,Cc1cc(C)cc(NC(=O)CSc2nc3nccnc3c(=O)n2CCc2c[nH]c3ccccc23)c1,inactive
17,CCn1c(CN2CCC(C)CC2)nc2cc(NC(=O)c3ccccc3[N+](=O)[O-])ccc21,inactive
18,CCOc1cc(C2C(C(=O)OC(C)C)=C(C)NC3=C2C(=O)CCC3)cc([N+](=O)[O-])c1O (stereo not given),inactive
19,CCN(CCCNC(=O)c1ccc(Sc2ccc(C)cc2)c(NC(C)=O)c1)c1cccc(C)c1,inactive
20,CN(C)c1ccc(/C=N/N(Cc2ccccc2)c2ccccc2)cc1,inactive
21,CN1CCN(c2ccc(S(=O)(=O)Nc3ccccc3)cc2[N+](=O)[O-])CC1,inactive
22,COc1ccc(NC(=O)c2cn(-c3ccccc3)nc2SC)cc1,17.8 µM [quencher] (active)
23,COc1ccc(/C=N/NC(=O)c2cccc(C(F)(F)F)c2)cc1,inactive

row,SMILES,Potency
1,COc1ccc(/C=C/c2nc(C#N)c(NCc3ccc(F)cc3)o2)cc1OC,inactive
2,Clc1ccc(Nc2nc(-c3cccs3)cs2)nc1,14.1 µM [quencher] (active)
3,O=C(O)c1ccc(NC(=O)c2cn(-c3ccccc3)nc2-c2ccc(Cl)cc2)cc1,inactive
4,CCCCn1c(CNC(=O)C23CC4CC(CC(C4)C2)C3)nnc1SCC(=O)Nc1ccc(C)cc1,inactive
5,Cc1cc(C)cc(NC(=S)NCc2ccc(F)cc2)c1,inactive
6,COc1ccc(OC)c(NC(=O)C2CCCN(S(=O)(=O)c3ccc4c(c3)CCCC(=O)N4)C2)c1 (stereo not given),inactive
7,Fc1ccc2[nH]c3c(N4CCSCC4)ncnc3c2c1,inactive
8,CCOC(=O)C1=C(C)NC(=O)NC1c1ccccc1 (stereo not given),inactive
9,CCCn1c2ccccc2c2cnn(CC(=O)N(C)c3ccccc3CC)c(=O)c21,inactive
10,O=C(N/N=C/c1c(Cl)[nH]c2ccccc12)c1sc2ccccc2c1Cl,10 µM [quencher] (active)
11,CCOC(=O)C1=C(C)NC(SC)=NC1c1ccccc1 (stereo not given),inactive
12,CCOCCc1nn2c(=O)cc(COC(=O)CNC(=O)c3ccc(C(C)(C)C)cc3)nc2s1,inactive
13,CCOc1ccc(-n2c(SCC(=O)NCc3ccccc3)nc3n[nH]c(C)c3c2=N)cc1,inactive
14,Nc1nc(SCc2ccccc2Cl)n[nH]1,inactive
15,COc1ccc(S(=O)(=O)c2c(Nc3ccc(C)cc3)sc(C(=O)c3ccc(C)cc3)c2N)cc1,inactive
16,CCOc1cc(C2C(C(=O)Nc3ccc(OC)cc3)=C(C)Nc3nc(SC)nn32)ccc1O (stereo not given),inactive
17,CCOc1ccccc1C(=O)NC1(C(F)(F)F)NC(=O)N(CCc2ccc(OC)c(OC)c2)C1=O (stereo not given),inactive
18,Cc1nc(NNC(=O)c2ccccc2)cc(-c2ccccc2)n1,inactive
19,CC(Nc1oc(-c2ccccc2)nc1-c1ccccc1)c1ccccc1 (stereo not given),inactive
20,CCOc1ccccc1N(C)C(=O)c1cc2c(s1)-c1ccccc1OC2,inactive
21,CCN(CC)c1ccc(NC(=O)CN2C(=O)c3cccnc3Oc3ccc(Cl)cc32)c(C)c1,inactive
22,CCOC(=O)c1c(NC(=S)Nc2ccccc2C)sc2c1CCC2,inactive
23,COc1ccc(NS(=O)(=O)c2cc(NC(=O)CC(=O)c3ccc([N+](=O)[O-])cc3)ccc2C)cc1,7.94 µM [quencher] (active)

row,SMILES,Potency
1,Cc1nnc(SCC(=O)NCc2ccccc2Cl)c2nn(-c3ccccc3)c(C)c12,inactive
2,CCOC(=O)c1c(S(=O)(=O)NCC(=O)Nc2ccc(Cl)c(C(F)(F)F)c2)c(C)n(C)c1C,inactive
3,COc1ccc(-n2nnc(-c3nsc(NC(=O)c4ccc(C)c(C)c4)n3)c2C)cc1Cl,inactive
4,O=C(Cn1c(=O)n(-c2ccc(F)cc2)c(=O)c2sccc21)Nc1cccc(C(F)(F)F)c1,inactive
5,Cc1ccc(C2CCN(C(=O)c3cnn(-c4ccccc4Cl)c3C3CCN(C(=O)OC(C)(C)C)CC3)C2)cc1 (stereo not given),inactive
6,COc1cc(/C=N/Nc2nc3ccccc3s2)ccc1O,12.6 µM [quencher] (active)
7,Cc1ccccc1CNC(=O)c1ccc(NC(=O)N2CCCCc3ccccc32)cc1,inactive
8,COC(=O)c1ccc(NC(=O)c2cnn(-c3ccc(Cl)cc3)c2C2CCN(C(=O)OC(C)(C)C)CC2)cc1,inactive
9,CCOc1ccc(NC(=O)c2c(NC(=O)Cc3ccccc3)sc3c2CCCCC3)cc1,inactive
10,Cc1ccc(C(=O)Nc2ccc(C(=O)O)cc2)cc1S(=O)(=O)Nc1ccccc1,inactive
11,CCCCS(=O)(=O)c1oc(-c2cccs2)nc1S(=O)(=O)c1ccccc1,inactive
12,O=C(Nc1cccc(Cl)c1)Nc1ccccc1NS(=O)(=O)c1cccs1,11.2 µM [quencher] (active)
13,Nc1cccc(-c2cc(-c3ccccc3)nc(-c3cccc(N)c3)n2)c1,2.51 µM [quencher] (active)
14,COc1cc(NC(=O)Cn2nc(-c3ccc(C)c(C)c3)ccc2=O)cc(OC)c1,inactive
15,COc1ccc(NC(=O)c2ccco2)cc1NC(=O)COc1ccc(C)c(C)c1,inactive
16,CCn1c(-c2cc(OC)ccc2OC)csc1=Nc1c(C)n(C)n(-c2ccccc2)c1=O,inactive
17,Cc1ccc(C)c(N2CCN(c3ccc4cc(S(=O)(=O)N5CCC(C)CC5)ccc4n3)CC2)c1,inactive
18,COc1ccc(NC(=O)CCN2C(=O)/C(=C/c3ccc4c(c3)OCO4)SC2=S)cc1,inactive
19,O=C(NCc1ccccc1)c1cccc(NC(=O)N2CCSc3ncccc32)c1,inactive
20,Nc1cccc(CCc2nc3ccccc3[nH]2)c1,inactive
21,Cc1cccc(C(=O)Nc2ccc(-c3nc4ncccc4o3)cc2C)c1,inactive
22,CCc1ccc(NC(=O)C2CCCN2S(=O)(=O)c2ccc3nc(-c4ccccc4)[nH]c3c2)cc1 (stereo not given),25.1 µM [quencher] (active)
23,Cn1c(SCC(=O)N2CCCc3ccccc32)ncc(C(=O)Nc2ccc(F)cc2)c1=O,inactive

row,SMILES,Potency
1,COc1ccccc1/C=C/c1nc(C#N)c(NC(C)c2ccccc2)o1 (stereo not given),11.2 µM [quencher] (active)
2,Cc1ccc(-c2csc(-c3c[nH]c4ccccc34)n2)cc1,7.08 µM [quencher] (active)
3,O=c1cc(O)nc(SCc2ccccc2Cl)[nH]1,inactive
4,CCCn1c2ccccc2c2cnn(CC(=O)NCC3CCN(Cc4ccc(C)cc4)CC3)c(=O)c21,inactive
5,CCc1cc2c(cc3c(=O)n(CC(=O)N4CCN(c5cc(Cl)ccc5C)CC4)ncn32)s1,inactive
6,O=C(NCC(c1ccc2c(c1)OCO2)N1CCN(c2ccccc2)CC1)C(=O)Nc1ccccc1F (stereo not given),inactive
7,CCc1ccccc1NS(=O)(=O)c1ccc2nc(-c3ccccc3)[nH]c2c1,inactive
8,CCOc1ccccc1Oc1cn[nH]c1-c1ccc(OC)cc1O,12.6 µM [quencher] (active)
9,COc1ccc(-c2csc(Nc3ccc(O)cc3)n2)cc1,11.2 µM [quencher] (active)
10,COc1cccc(NC(=S)N(CCc2c(C)[nH]c3ccccc23)Cc2ccco2)c1,12.6 µM [quencher] (active)
11,CCN(CC)c1ccc2oc(=O)c(C)nc2c1,12.6 µM [quencher] (active)
12,O=C(N/N=C/c1ccc(OCc2ccccc2)cc1)c1ccc(O)cc1,inactive
13,COc1ccc(NC(=O)c2c(SC)nsc2SC)cc1,inactive
14,O=C(CC(c1cccs1)N1Cc2ccccc2C1=O)Nc1ccc(F)cc1F (stereo not given),inactive
15,CCOC(=O)c1ccc(CSc2nnc3cc(C)c4ccccc4n23)cc1,inactive
16,CCC1CCCCN1C(=O)Cn1c(=O)n(CCCCCC(=O)NCc2ccccc2)c(=O)c2sccc21 (stereo not given),inactive
17,CCC(=O)Nc1c(C(=O)N2CCN(c3ccc(F)cc3)CC2)oc2ccccc12,inactive
18,Cc1nn(CC(=O)NCCc2ccccc2)c(=O)c2c1sc1ccccc12,inactive
19,CCN(CCCNC(=O)c1cc2cc3cc(OC)ccc3nc2s1)c1ccccc1,4.47 µM [quencher] (active)
20,O=C(O)c1cccc(S(=O)(=O)Nc2ccc(O)cc2Sc2nc3ccccc3s2)c1,inactive
21,CCOC(=O)CN1C(C(=O)c2ccccc2)=C(OC(=O)C(C)(C)C)c2ccccc2S1(=O)=O,inactive
